From PubChem BioAssay AID1159580 (chemical genetic matrix, 2015)
Out of some 5,500 compounds screened, about 2,000 (36%) were called active. About 18% were inconclusive and are not listed. No stated cut-off is given here; in the data, active means normalized growth mostly below about 0.91 (no sharp cut-off); inconclusive means no clear call, values can overlap the other calls; inactive means mostly above about 0.92. The list shows a part of the results.

Assay: chemical genetic growth profiling, strain panel (AID 1159580);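 further: tested at 20 µM; growth read once vehicle control cultures reached saturation at 30 °C; 1 = growth at the plate median or of vehicle wells; lower values mean less growth of the strain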
Settings: growth OD

Measured: normalized growth

CC1(C)S[C@@H]2[C@H](NC(=O)Cc3ccccc3)C(=O)N2[C@H]1C(=O)O
inactive: S. cerevisiae deletion strains, locus YJR066W, strain TOR1, active compounds read low 0.941 | S. cerevisiae deletion strains, locus YKL009W, strain mrt4, active compounds read low 1 | S. cerevisiae deletion strains, locus YKL068W, active compounds read low 1 | S. cerevisiae deletion strains, locus YKL085W, strain MDH1 (second series), active compounds read low 1 | S. cerevisiae deletion strains, locus YKL085W, strain MDH1, active compounds read low 1 | S. cerevisiae deletion strains, locus YKL160W, strain elf1, active compounds read low 1.01 | S. cerevisiae deletion strains, locus YKL190W, strain CNB1, active compounds read low 1.01 | S. cerevisiae deletion strains, locus YKR001C, strain vps1, active compounds read low 1.01 | S. cerevisiae deletion strains, locus YKR026C, strain gcn3, active compounds read low 1.03 | S. cerevisiae deletion strains, locus YKR091W, strain srl3, active compounds read low 1.01 | S. cerevisiae deletion strains, locus YLL001W, strain dnm1, active compounds read low 1.03 | S. cerevisiae deletion strains, locus YLL026W, active compounds read low 1.02 | S. cerevisiae deletion strains, locus YLL041C, strain sdh2, active compounds read low 1.01 | S. cerevisiae deletion strains, locus YLR027C, strain aat2, active compounds read low 1.03 | S. cerevisiae deletion strains, locus YLR039C, strain RIC1, active compounds read low 1.04 | S. cerevisiae deletion strains, locus YLR058C, strain SHM2, active compounds read low 1 | S. cerevisiae deletion strains, locus YLR102C, strain apc9, active compounds read low 1.02 | S. cerevisiae deletion strains, locus YLR113W, strain HOG1, active compounds read low 0.986 | S. cerevisiae deletion strains, locus YLR221C, strain rsa3, active compounds read low 1.03 | S. cerevisiae deletion strains, locus YLR258W, strain gsy2, active compounds read low 1.03 | S. cerevisiae deletion strains, locus YLR262C, strain YPT6 (second series), active compounds read low 1 | S. cerevisiae deletion strains, locus YLR262C, strain YPT6, active compounds read low 1.02 | S. cerevisiae deletion strains, locus YLR268W, strain sec22, active compounds read low 1.02 | S. cerevisiae deletion strains, locus YLR320W, strain mms22, active compounds read low 1.04 | S. cerevisiae deletion strains, locus YLR330W, strain CHS5, active compounds read low 1 | S. cerevisiae deletion strains, locus YLR342W, strain FKS1 (second series), active compounds read low 1.01 | S. cerevisiae deletion strains, locus YLR342W, strain FKS1, active compounds read low 1.03 | S. cerevisiae deletion strains, locus YLR357W, strain rsc2, active compounds read low 1.03 | S. cerevisiae deletion strains, locus YLR370C, strain arc18, active compounds read low 1.03 | S. cerevisiae deletion strains, locus YLR371W, strain rom2, active compounds read low 1.02 | S. cerevisiae deletion strains, locus YLR384C, strain iki3, active compounds read low 1.03 | S. cerevisiae deletion strains, locus YLR418C, strain cdc73, active compounds read low 1.03 | S. cerevisiae deletion strains, locus YML016C, strain PPZ1, active compounds read low 1.01 | S. cerevisiae deletion strains, locus YML032C, strain rad52, active compounds read low 1.02 | S. cerevisiae deletion strains, locus YML120C, strain ndi1, active compounds read low 1.04 | S. cerevisiae deletion strains, locus YML124C, strain tub3, active compounds read low 1.02 | S. cerevisiae deletion strains, locus YMR058W, strain fet3, active compounds read low 1.01 | S. cerevisiae deletion strains, locus YMR078C, strain ctf18, active compounds read low 1.03 | S. cerevisiae deletion strains, locus YMR125W, strain sto1, active compounds read low 1.06 | S. cerevisiae deletion strains, locus YMR129W, active compounds read low 1.03 | S. cerevisiae deletion strains, locus YMR205C, strain PFK2, active compounds read low 1.03 | S. cerevisiae deletion strains, locus YMR223W, strain ubp8, active compounds read low 1.02 | S. cerevisiae deletion strains, locus YMR231W, strain pep5, active compounds read low 1.03 | S. cerevisiae deletion strains, locus YMR263W, strain SAP30, active compounds read low 1 | S. cerevisiae deletion strains, locus YMR307W, strain GAS1, active compounds read low 1.01 | S. cerevisiae deletion strains, locus YNL067W, strain RPL9B, active compounds read low 1 | S. cerevisiae deletion strains, locus YNL071W, strain lat1, active compounds read low 1.02 | S. cerevisiae deletion strains, locus YNL128W, strain TEP1, active compounds read low 1.01 | S. cerevisiae deletion strains, locus YNL183C, strain NPR1, active compounds read low 0.944 | S. cerevisiae deletion strains, locus YNL209W, strain ssb2, active compounds read low 1.02 | S. cerevisiae deletion strains, locus YNL233W, strain BNI4, active compounds read low 0.999 | S. cerevisiae deletion strains, locus YNL248C, strain rpa49, active compounds read low 1.03 | S. cerevisiae deletion strains, locus YNL250W, strain rad50, active compounds read low 1.02 | S. cerevisiae deletion strains, locus YNL271C, strain bni1, active compounds read low 1.02 | S. cerevisiae deletion strains, locus YNL298W, strain CLA4, active compounds read low 1.01 | S. cerevisiae deletion strains, locus YNL307C, strain MCK1, active compounds read low 1.03 | S. cerevisiae deletion strains, locus YNL322C, strain KRE1 (second series), active compounds read low 1.04 | S. cerevisiae deletion strains, locus YNR049C, strain mso1, active compounds read low 1.01 | S. cerevisiae deletion strains, locus YNR052C, strain pop2, active compounds read low 1.02 | S. cerevisiae deletion strains, locus YOL006C, strain TOP1, active compounds read low 1.02 | S. cerevisiae deletion strains, locus YOL012C, strain htz1 1.12 | S. cerevisiae deletion strains, locus YOL147C, strain pex11, active compounds read low 1.02 | S. cerevisiae deletion strains, locus YOR001W, strain rrp6, active compounds read low 1.04 | S. cerevisiae deletion strains, locus YOR061W, strain CKA2, active compounds read low 1.01 | S. cerevisiae deletion strains, locus YOR069W, strain VPS5, active compounds read low 0.998 | S. cerevisiae deletion strains, locus YOR070C, strain gyp1, active compounds read low 1.03 | S. cerevisiae deletion strains, locus YOR080W, strain dia2, active compounds read low 1.02 | S. cerevisiae deletion strains, locus YOR083W, strain WHI5, active compounds read low 0.987 | S. cerevisiae deletion strains, locus YOR106W, strain vam3, active compounds read low 1.03 | S. cerevisiae deletion strains, locus YOR136W, strain idh2, active compounds read low 1.02 | S. cerevisiae deletion strains, locus YOR144C, strain elg1, active compounds read low 1.02 | S. cerevisiae deletion strains, locus YOR184W, strain ser1, active compounds read low 1.06 | S. cerevisiae deletion strains, locus YOR231W, strain MKK1, active compounds read low 0.994 | S. cerevisiae deletion strains, locus YOR265W, strain rbl2, active compounds read low 1.01 | S. cerevisiae deletion strains, locus YOR270C, strain vph1, active compounds read low 1.13 | S. cerevisiae deletion strains, locus YOR290C, strain snf2, active compounds read low 1.03 | S. cerevisiae deletion strains, locus YOR316C, strain cot1, active compounds read low 1.02 | S. cerevisiae deletion strains, locus YPL051W, strain arl3, active compounds read low 1.03 | S. cerevisiae deletion strains, locus YPL055C, strain LGE1, active compounds read low 1.01 | S. cerevisiae deletion strains, locus YPL078C, strain atp4, active compounds read low 1.03 | S. cerevisiae deletion strains, locus YPL106C, strain sse1, active compounds read low 1.02 | S. cerevisiae deletion strains, locus YPL240C, strain hsp82, active compounds read low 1.02 | S. cerevisiae deletion strains, locus YPL256C, strain CLN2, active compounds read low 0.966 | S. cerevisiae deletion strains, locus YPR119W, strain clb2, active compounds read low 1.03 | S. cerevisiae deletion strains, locus YPR141C, strain kar3, active compounds read low 1.01 | S. cerevisiae deletion strains, locus YPR163C, strain tif3, active compounds read low 1.03 | S. cerevisiae deletion strains, locus YPR167C, strain met16, active compounds read low 1.02 | S. cerevisiae deletion strains, strain wtn01, active compounds read low 1.01 | S. cerevisiae strains, strain wild type, active compounds read low 1
